In PubChem BioAssay (NCI) one finds growth data, which are given here for 8 molecules.

About 83,000 compounds went through this panel and 20% of them were active in at least one assay; those are over-represented in the sample as a whole.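 Step 1: grow cells in 96-well plates. Step 2: add test compound at a single concentration. Step 3: incubate 48 h. Step 4: record percent growth.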 Values without a mark were called inactive. Calls of active or inactive are those of the source. Rule for the calls: active = growth percent below 10; inactive = the rest.

Test systems include SR leukemia; RPMI-8226 leukemia; OVCAR-8 ovarian; OVCAR-5 ovarian; OVCAR-4 ovarian; SK-OV-3 ovarian; IGROV1 ovarian; OVCAR-3 ovarian; HS 578T breast; NCI/ADR-RES ovarian; T-47D breast; BT-549 breast; MDA-MB-435 melanoma; SW-620 colon; MCF7 breast; HCT-116 colon; HCC-2998 colon; MDA-MB-468 breast; KM12 colon.
Holding throughout (test): NCI-60 one-dose screen, 48 h (100 = growth as untreated, 0 = no growth, -100 = all killed)
What all share (conditions): 10 µM unless noted

Take `N#Cc1cc(-c2ccc3ncnc(N4CCc5cc(F)c(Cl)cc54)c3c2)cnc1N`: the growth in the assay on SR leukemia was -25.7% (active); in the assay with RPMI-8226 leukemia it was 28.2%; in the assay on OVCAR-8 ovarian, 44.3%; in the assay on OVCAR-5 ovarian, 55.2%; in the assay with OVCAR-4 ovarian, 29.5%; in the assay with SK-OV-3 ovarian, 64.3%. For the same molecule, the growth is -16.2% (active) in the assay on IGROV1 ovarian; 16.6% in the assay with OVCAR-3 ovarian; -7.07% (active) with HS 578T breast; 47.2% with NCI/ADR-RES ovarian; 25.8% in the assay on T-47D breast; 9.67% (active) with BT-549 breast. Besides, the growth was 39.2% in the assay on MDA-MB-435 melanoma; 25.2% with SW-620 colon; 4.81% (active) in the assay with MCF7 breast; 33.2% with HCT-116 colon; 50.1% in the assay on HCC-2998 colon; -14.7% (active) in the assay on MDA-MB-468 breast.
For `COc1ccc2c(c1)C(Sc1ccc(Cl)cc1)c1c(nc(N)c(C#N)c1N)O2` (stereo not drawn), the growth with SR leukemia was -3.94% (active); with RPMI-8226 leukemia it was 29.4%; with OVCAR-8 ovarian, 73.6%; with OVCAR-5 ovarian it was 108%; in the assay with OVCAR-4 ovarian, 73.5%; in the assay with SK-OV-3 ovarian it was 107%. In addition, the growth with IGROV1 ovarian was 25.9%; with OVCAR-3 ovarian, 93.2%; in the assay with HS 578T breast, 45.8%; in the assay on NCI/ADR-RES ovarian, 73.6%; in the assay with T-47D breast it was 55%; in the assay on BT-549 breast, 12.4%. Besides, the growth in the assay with MDA-MB-435 melanoma was 75.8%; in the assay with SW-620 colon it was 58.1%; with MCF7 breast it was 26.7%; with HCT-116 colon it was 48%; in the assay on HCC-2998 colon it was 94.2%; in the assay with MDA-MB-468 breast it was 77.9%.
`CC[C@]12C=CCN3CC[C@@]4(c5ccc(OC)cc5N(C)[C@H]4[C@@](O)(C(=O)OC)[C@@H]1OC(=O)CCCC[P+](c1ccc(F)cc1)(c1ccc(F)cc1)c1ccc(F)cc1)[C@@H]32`: the growth with SR leukemia was 28.8%; in the assay with RPMI-8226 leukemia, 4.14% (active); in the assay with OVCAR-8 ovarian, 20%; with OVCAR-5 ovarian it was 49.7%; in the assay with OVCAR-4 ovarian, 33.1%; in the assay with SK-OV-3 ovarian, 41.4%. Also, the growth in the assay on IGROV1 ovarian was -42.8% (active); in the assay on OVCAR-3 ovarian, 12.6%; in the assay with HS 578T breast, -2.23% (active); in the assay on NCI/ADR-RES ovarian, 105%; in the assay with T-47D breast, 12.8%; with BT-549 breast, -23.5% (active). In addition, the growth in the assay on MDA-MB-435 melanoma is -16% (active); in the assay with SW-620 colon, 36.9%; with MCF7 breast, 5.18% (active); with HCT-116 colon it was 23.4%; in the assay with HCC-2998 colon it was 19.4%; in the assay with KM12 colon it was 16%. Also, the growth with MDA-MB-468 breast was -74.6% (active).
As to `COc1ccc(N=Nc2c(N)nn3c(-c4ccc([N+](=O)[O-])cc4)ccnc23)cc1`, the growth in the assay with SR leukemia was 98.2%; in the assay with RPMI-8226 leukemia, 94%; in the assay on OVCAR-8 ovarian it was 107%; in the assay with OVCAR-5 ovarian it was 113%; in the assay with OVCAR-4 ovarian it was 92.8%; in the assay on SK-OV-3 ovarian, 106%. For the same molecule, the growth with IGROV1 ovarian was 104%; in the assay with OVCAR-3 ovarian it was 113%; in the assay on HS 578T breast it was 89%; with NCI/ADR-RES ovarian, 97.8%; with T-47D breast, 81.6%; with BT-549 breast, 94%. The growth is 98.4% in the assay with SW-620 colon; 95.3% in the assay on MCF7 breast; 97.9% with HCT-116 colon; 113% in the assay on HCC-2998 colon; 102% in the assay on KM12 colon; 105% in the assay on MDA-MB-468 breast.
For the molecule `O=C1Nc2cc(-c3ccc(NS(=O)(=O)c4ccc(F)c(Cl)c4)cc3)ccc2/C1=C/c1ccc[nH]1`, the growth in the assay with SR leukemia was 6.77% (active); in the assay on RPMI-8226 leukemia, 21.4%; in the assay on OVCAR-8 ovarian, 34.9%; in the assay on OVCAR-5 ovarian it was 19.7%; in the assay with OVCAR-4 ovarian, 26.4%; with SK-OV-3 ovarian it was 39.6%. For the same molecule, the growth in the assay on IGROV1 ovarian was 45.9%; in the assay on OVCAR-3 ovarian, 56.9%; in the assay with HS 578T breast it was 45.6%; in the assay with NCI/ADR-RES ovarian, 29.7%; in the assay with T-47D breast, 14.7%; in the assay on BT-549 breast, 19.7%. Further, the growth in the assay with MDA-MB-435 melanoma was 55.1%; in the assay with SW-620 colon it was 33.9%; in the assay on HCT-116 colon, 12%; with HCC-2998 colon, 17.1%; in the assay on KM12 colon it was 13.6%.
Regarding `N#Cc1c(-c2ccc(F)cc2)nc(SCc2ccccc2)nc1N1CCNCC1`, the growth in the assay on SR leukemia is -10.3% (active); in the assay on RPMI-8226 leukemia it was -58% (active); in the assay with OVCAR-8 ovarian, -77.5% (active); with OVCAR-5 ovarian, -96.3% (active); in the assay on OVCAR-4 ovarian, -75% (active); in the assay on SK-OV-3 ovarian it was -67.9% (active). Also, the growth in the assay on IGROV1 ovarian is -95.6% (active); in the assay with OVCAR-3 ovarian, -61.3% (active); in the assay on HS 578T breast, -45.6% (active); with NCI/ADR-RES ovarian, -51.1% (active); in the assay on T-47D breast, -75.9% (active); in the assay with BT-549 breast, -97.4% (active). Besides, the growth is -78.7% (active) with SW-620 colon; -84.7% (active) in the assay with MCF7 breast; -96.9% (active) with HCT-116 colon; -64.6% (active) in the assay on HCC-2998 colon; -64.3% (active) in the assay on MDA-MB-468 breast.
For the molecule `O=C(c1ccc(Cl)cc1)C1[C@H](c2ccccc2Cl)[C@@H](c2ccccc2)NC12C(=O)Nc1ccccc12` (stereo partly drawn), the growth in the assay on SR leukemia is -41% (active); with RPMI-8226 leukemia, -0.108% (active); with OVCAR-8 ovarian it was -31% (active); with OVCAR-5 ovarian, -5.18% (active); with OVCAR-4 ovarian it was 2.24% (active); in the assay with SK-OV-3 ovarian, 23.1%. Moreover, the growth in the assay on IGROV1 ovarian was -2.25% (active); in the assay on OVCAR-3 ovarian, -15.5% (active); with HS 578T breast, -38.3% (active); in the assay with NCI/ADR-RES ovarian, -62.5% (active); in the assay on T-47D breast, -6.74% (active); in the assay with BT-549 breast, -77.4% (active). Also, the growth in the assay with SW-620 colon was -5.33% (active); in the assay on MCF7 breast, -19% (active); in the assay on HCT-116 colon, -91.3% (active); in the assay with HCC-2998 colon, -46.2% (active); in the assay with KM12 colon, -23.4% (active); in the assay on MDA-MB-468 breast, -44.8% (active).
With `COc1sc(/C=N/NC(=O)c2[nH]c3ccc(Br)cc3c2-c2ccccc2)cc1Br`, the growth in the assay with SR leukemia was 4.82% (active); with RPMI-8226 leukemia, 9.25% (active); with OVCAR-8 ovarian, 12%; with OVCAR-5 ovarian it was 0.79% (active); in the assay with OVCAR-4 ovarian, 41.9%; in the assay on SK-OV-3 ovarian, 40.2%. The growth in the assay with IGROV1 ovarian was 11.8%; in the assay with OVCAR-3 ovarian it was -0.827% (active); with HS 578T breast, 20.7%; in the assay with NCI/ADR-RES ovarian, -64.9% (active); in the assay on T-47D breast, 62%; in the assay on BT-549 breast it was -29.1% (active). For the same molecule, the growth in the assay on SW-620 colon is 6.77% (active); in the assay with MCF7 breast, 4.42% (active); in the assay with HCT-116 colon, -5.78% (active); in the assay on HCC-2998 colon it was 8.54% (active); in the assay with KM12 colon, 2.33% (active); with MDA-MB-468 breast, -14.5% (active).
